Laboratory results taken from PubChem BioAssay (EPA / NIEHS).
More than one record can exist for a structure, and the calls need not agree. Calls of active or inactive are those of the source. The calls were made as follows: active = hit-call score of the fitted dose curve at least 0.9, where 1 is the maximum; inactive = score below 0.9.

Read-out: 3-Hydroxy-3-Methylglutaryl-CoA Synthase 2 (HMGCS2), HMGCS2 (gene 3158)
Experiment: LTEA_HepaRG_HMGCS2: Life Technologies and Expression Analysis (LTEA) Assay for 3-Hydroxy-3-Methylglutaryl-CoA Synthase 2 (HMGCS2) using HepaRG (AID 2283504)
Conditions: mRNA level, 48 h; actives raise or lower the signal
Method: LTEA_HepaRG is a cell based, multiplexed-readout assay that uses HepaRG, a human liver cell line, with measurements taken at 48 hours after chemical dosing on a 96-well plate.LTEA_HepaRG_HMGCS2 is one of 102 assay component(s) measured in the LTEA HepaRG cell culture assay. It is a marker of Steatosis.Data from the assay component LTEA_HepaRG_HMGCS2 was analyzed into 1 endpoint. This assay endpoint, LTEA_HepaRG_HMGCS2, was analyzed with bidirectional fitting relative to DMSO as the negative control and baseline of activity. Using a type of inducible reporter, measures of mRNA induction for gain or loss-of-signal activity can be used to understand regulation of transcription factor activity. To generalize the intended target to other relatable targets, this assay endpoint is annotated to the lyase intended target family, where the subfamily is HMG-CoA synthase.
A total of 1060 chemcials from the ToxCast library were tested in eight-point concentration-response experiments. Cell culture and cytotoxicity assays were conducted at Thermo Fisher Scientific's Custom Services facility (Madison, WI). A single lot of human HepaRG cells (Thermo Fisher Scientific, Frederick, MD) was used for the cell culture experiments. 96-well format collagen type I coated plates of human HepaRG cells were prepared using established methods. Briefly, cryopreserved HepaRG cells were thawed, plated at a density of approximately 100,000 cells/well in HepaRG Thaw, Plate, and General Purpose media (HPRG770, Thermo Fisher Scientific), and incubated for 48 hours. 0.5% DMSO was selected as vehicle control to balance the requisite need of DMSO in HepaRG cultures to maintain differentiation (for example, baseline metabolism, proportions of hepatocytes vs. cholangiocytes), while enabling further hepatic receptor pathway activation (for example, PXR and CAR) in response to chemical exposure. 48 hours after plating, the culture medium was replaced with HepaRG Serum-Free Incudtion Media. Cells were exposed to each test chemical in duplicate and maintained in CO2 incubators for another 48 hours. Chemical plates were thawed to room temperature and 200x concentrations of treatment groups were prepared. 8-point conentration-reponse curves were made with the highest exposure at 100 uM, followed by half-log dilutions, all in 0.5% DMSO. Each test plate contained variouse controls, induction positive controls (1mM phenobarbital), cytotoxicity positive controls ([…] aflatoxin B1), vehicle controls (0.5% DMSO), and total lysis controls (0.5% DMSO). Cell morphology images were taken using an Essen IncuCyte FLR automated microscope, with six 96-well plates imaged in about 24 minutes. Images were captured and exported and JPEG files. Spent culture media was transfered to black-well plates for the LDH assay, and remaining media was sorted at -80 C for later use. Cells were treated with RLT buffer and frozen until shipped for gene expression analysis. Total RNA was isolated from the cell suspension in 75 uL of Buffer RLT (Qiagen, Germantown, MD 20874) by Quintiles/Expression Analysis (Durham, NC) using a custom isolation procedure. Total RNA from each plate well was transferred to a preamplification plate. Fluidigm's 96.96 Dynamic ArrayTM (Fluidigm, Amsterdam, the Netherlands) technology was used for gene expression analyses by quantitative reverse transcription polymerase chain reaction (qRT-PCR, performed by Quintiles/Expression Analysis, Durham, NC)89. Standard TaqManTM Assays (Applied Biosystems/ThermoFisher Scientific, Foster City, CA) were used to assess the expression of 93 genes selected based on their selectivity and sensitivity to important hepatic receptors known to be modulated by environmental chemicals; importance in human hepatocyte functionality; and hepatotoxicity. […]

Compound | outcome | AC50
CN(C)N=O | inactive | 
ClCC(Cl)CCl | inactive | 
CC(C)(C)CC(C)(C)c1ccc(O)cc1 | inactive | 
NC(=O)O | inactive | 
CC(C)(c1ccccc1)c1ccc(O)c(C(C)(C)c2ccccc2)c1 |  | 71.5 µM (active)
O=C(Nc1ccc2[nH]ccc2c1)c1cc2cc(F)ccc2n1Cc1cccc(F)c1 |  | 30.2 µM (active)
CCOP(=S)(OCC)SCSP(=S)(OCC)OCC |  | 9.92 µM (active)
COc1cc(-c2ccc(N)c(OC)c2)ccc1N | inactive | 42.7 µM (active)
CCC(C)(C)c1ccc(O)c(C(C)(C)CC)c1 | inactive | 
O=C1C2(Cl)C3(Cl)C4(Cl)C(Cl)(Cl)C5(Cl)C3(Cl)C1(Cl)C5(Cl)C24Cl (configuration not stated) |  | 24.2 µM (active)
ClC1(Cl)C2(Cl)C3(Cl)C4(Cl)C(Cl)(Cl)C5(Cl)C3(Cl)C1(Cl)C5(Cl)C24Cl (configuration not stated) | inactive | 
CC(C)(OO)c1ccccc1 | inactive | 
CCN1CCC2(CC1)COc1cc3c(cc12)N(C(=O)c1ccc(-c2ccc(-c4nnc(C)o4)cc2C)cc1)CC3 |  | 22.8 µM (active)
CC(=O)[O][Hg][c]1ccccc1 |  | 23.3 µM (active)
C=C(C)C(=O)[O][Sn]([CH2]CCC)([CH2]CCC)[CH2]CCC |  | 2.69 µM (active)
C[C@@H]1C[C@@H]([C@H](O)CC2CC(=O)NC(=O)C2)C(=O)[C@@H](C)C1 |  | 27 µM (active)

Compound | outcome | AC50
O=C(O)C(F)(F)C(F)(F)C(F)(F)C(F)(F)C(F)(F)C(F)(F)C(F)(F)C(F)(F)C(F)(F)C(F)(F)F | inactive | 
O=[N+]([O-])c1ccc(O)c([N+](=O)[O-])c1 |  | 22.9 µM (active)
O=c1[nH]c(=O)[nH]c(=O)[nH]1 | inactive | 
CCOP(=S)(OCC)Oc1nc(Cl)c(Cl)cc1Cl | inactive | 
C[C@]12CCC(=O)C[C@@H]1CC[C@@H]1[C@@H]2CC[C@]2(C)[C@@H](O)CC[C@@H]12 | inactive | 
CCCCCCCCc1ccc(O)cc1 |  | 64.6 µM (active)
C=CC(=O)OCCCCCC(C)C | inactive | 
Cn1sc(Cl)cc1=O | inactive | 
CC(C)(C)c1cc(O)ccc1O | inactive | 
CCC(=O)C(CC(C)N(C)C)(c1ccccc1)c1ccccc1 (configuration not stated) |  | 36.2 µM (active)
CC12CC1(C)C(=O)N(c1cc(Cl)cc(Cl)c1)C2=O (configuration not stated) |  | 21.6 µM (active)
O=C(O)C(Cl)(Cl)Cl | inactive | 
Cc1ccccc1N | inactive | 
Oc1cccc2cccnc12 | inactive | 
O=C(O)C(F)(F)C(F)(F)C(F)(F)C(F)(F)C(F)(F)C(F)(F)F |  | 22 µM (active)
